In the library only some 3.1% were active in any assay of this set; here they are far more common.
DENV2 CPE rescue = protects cells from dengue virus 2 cytopathic effect; DENV2-infected cells, cytopathic effect rescue, plate reader; CPE inhibition, % at 9.99 µM; actives 1.7% (n = 350,000); in the data active = CPE inhibition above about 20%, passing the limit was not always enough; inconclusive = no clear call, values can overlap the other calls; tested in BHK-21 cells
GSIS activator = primary screen for activators of insulin secretion dependent on glucose, INS-1E cells, GLuc reporter luminescence; INS-1E GLuc reporter insulin secretion, 2-3 h; activation, % at 16.6 µM; actives 0.61% (n = 370,000); AID 743287;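 active = lowest replicate activation of at least 40%, so every replicate reaches that level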
RAD54 branch = inhibitors of human RAD54 branch migration | inhibition, % at 10.4 µM | Q92698 | actives 0.14% (n = 360,000) | RAD54 Holliday junction branch migration, FAM/BHQ fluorescence;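 active = mean normalized replicate activity at least 40 and at least half of replicates scoring 40 or more; inconclusive = only one of the two criteria met; inactive = mean below 40 and under half of replicates reaching 40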;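 note: inhibitors cause a drop in the FAM fluorescence signal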
MLL AF4-AF9 inh = blocks AF4 peptide binding to human AF9 | AlphaScreen, biotin-AF4 peptide binding to FLAG-AF9 | AID 651704 | inhibition, % at 10 µM | P42568 | actives 0.47% (n = 350,000);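 active = every replicate reaching a set inhibition limit, whatever the replicate mean, cut at about 25% in these data; inconclusive = mean inhibition reaches that limit but some replicates miss it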
Target sequence (P42568 whole entry, looked up): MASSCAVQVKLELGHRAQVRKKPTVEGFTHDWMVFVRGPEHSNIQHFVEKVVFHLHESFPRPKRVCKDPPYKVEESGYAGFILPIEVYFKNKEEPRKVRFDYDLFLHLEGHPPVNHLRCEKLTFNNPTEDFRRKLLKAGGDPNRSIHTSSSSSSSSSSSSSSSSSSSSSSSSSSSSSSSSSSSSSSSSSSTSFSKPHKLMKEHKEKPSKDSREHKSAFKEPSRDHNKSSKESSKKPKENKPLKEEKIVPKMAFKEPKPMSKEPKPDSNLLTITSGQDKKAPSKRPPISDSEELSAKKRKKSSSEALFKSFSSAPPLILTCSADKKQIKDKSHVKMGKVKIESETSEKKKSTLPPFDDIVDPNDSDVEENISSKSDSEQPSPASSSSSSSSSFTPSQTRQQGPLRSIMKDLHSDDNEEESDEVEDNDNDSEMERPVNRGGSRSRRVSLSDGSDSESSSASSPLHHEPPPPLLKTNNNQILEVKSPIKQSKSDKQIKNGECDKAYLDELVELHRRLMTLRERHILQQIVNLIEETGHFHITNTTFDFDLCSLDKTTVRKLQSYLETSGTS
RAD52 anneal inh = inhibitors of human RAD52 DNA annealing; P43351; recombinant RAD52 DNA annealing, FRET fluorescence; inhibition, % at 18.7 µM; actives 0.46% (n = 360,000); AID 651710;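 active = every replicate showing at least 50% inhibition; inconclusive = mean inhibition at least 50% but not in every replicate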
dFosB activator = mouse delta FosB homodimer activation; P13346; purified delta FosB, TAMRA-CDK5 oligo fluorescence polarization; percent of positive-control signal above neutral wells; activation, % at 25 µM; actives 0.99% (n = 340,000);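 active = mean activation above about 17%, with every replicate also reaching it, limit read from the data, passing the limit was not always enough; inconclusive = only one of the two conditions met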
Of the large screens only hits and unclear results are named; the others gave an inactive call.

Nc1[nH]c(C(=O)c2ccccc2)c(-c2cc(F)ccc2Br)c1C(=O)NCCc1c[nH]c2ccccc12	DENV2 CPE rescue 28.8 (no result: RAD54 branch, MLL AF4-AF9 inh, dFosB activator)
COc1ccc(CC(N)c2csc(NC(=O)c3ccc(F)cc3)n2)cc1 (stereo not drawn)	none (no result: dFosB activator)
COc1cccc(NC(=O)CN(C)C(=O)c2cccc(S(=O)(=O)N3c4ccccc4CC3C)c2)c1 (stereo not drawn)	DENV2 CPE rescue 58
COc1ccc(-c2cc(C(F)(F)F)n3nc(C(=O)O)cc3n2)cc1OC	GSIS activator 48 (no result: DENV2 CPE rescue, MLL AF4-AF9 inh, RAD52 anneal inh)
CC(C)=C(NC(=O)c1ccccc1Cl)C(=O)NCCc1nc2ccccc2[nH]1	DENV2 CPE rescue 130 (no result: dFosB activator)
C[C@H]1CN([C@@H](C)CO)S(=O)(=O)c2ccc(C3=CCCC3)cc2O[C@@H]1CN(C)C(=O)Cc1ccncc1	DENV2 CPE rescue 31 (no result: dFosB activator)
O=C(Cc1ccccc1)Nc1cccc(N2C(=O)C=CC2=O)c1	GSIS activator 59 (no result: RAD54 branch)
COc1ccc(NC(=O)Nc2ccc3c(c2)CC(=O)N([C@H](C)CO)C[C@@H](C)[C@H](CN(C)S(=O)(=O)c2ccc(OC)cc2)O3)cc1	none (no result: dFosB activator)
N#C[C@H]1[C@@H](c2ccccc2C2=CCCCC2)[C@H](CO)N1C(=O)CN1CCOCC1	DENV2 CPE rescue 43 (no result: RAD54 branch, dFosB activator)
CSCCC(c1nnnn1-c1c(C)cccc1C)N1CCN(C/C=C/c2ccccc2)CC1 (stereo not drawn)	none (no result: dFosB activator)
C[C@]12C(=O)N(c3ccc(F)cc3)C(=O)N1[C@H]1c3ccccc3OC[C@@H]1[C@H]2c1ccccc1	none
COc1ccc(CN(C)C[C@@H]2OCCCC[C@H](C)Oc3ccc(NC(=O)c4ccncc4)cc3C(=O)N([C@@H](C)CO)C[C@H]2C)cc1	none (no result: RAD54 branch, dFosB activator)
COc1ccc(NC(=O)N(C)C[C@@H]2Oc3ccc(NS(=O)(=O)c4ccc(C)cc4)cc3CC(=O)N([C@H](C)CO)C[C@H]2C)cc1	none (no result: DENV2 CPE rescue, RAD54 branch, MLL AF4-AF9 inh, RAD52 anneal inh, dFosB activator)
O=C(NCC(c1cccs1)N1CCOCC1)C1CCN(S(=O)(=O)c2ccccc2C(F)(F)F)CC1 (stereo not drawn)	DENV2 CPE rescue 61.5
CCCNC(=O)N1[C@@H](CO)[C@H](c2ccccc2)[C@@H]1CNC(=O)c1ccc(F)cc1	none (no result: DENV2 CPE rescue, MLL AF4-AF9 inh, RAD52 anneal inh, dFosB activator)
Cc1ccc2c(c1)c1c3n2CCN(CC#N)C3CCC1 (stereo not drawn)	none
C[C@@H]1CCCCO[C@@H](CN(C)S(=O)(=O)c2ccc(F)cc2)[C@@H](C)CN([C@H](C)CO)C(=O)c2cc(NC(=O)Nc3ccc(C(F)(F)F)cc3)ccc2O1	DENV2 CPE rescue 88 (no result: dFosB activator)
COCCNC(=O)C[C@@H]1C[C@H]2c3cc(NS(=O)(=O)c4ccccc4)ccc3O[C@H]2[C@H](CO)O1	none (no result: dFosB activator)
COc1ccccc1NC(=O)N(C)C[C@H]1Oc2ncc(Br)cc2C(=O)N([C@@H](C)CO)C[C@@H]1C	none (no result: dFosB activator)
COCCN(C[C@@H]1[C@@H](c2ccccc2)[C@H](CO)N1C(C)=O)C(=O)c1ccncc1	DENV2 CPE rescue 23.6 (no result: dFosB activator)
COc1ccc(-c2ccc3c(c2)[C@@H]2[C@@H](CCN2C(=O)Nc2ccc(F)cc2)[C@H](CO)N3C)cc1	MLL AF4-AF9 inh 30 (no result: RAD54 branch, dFosB activator)
COCCN(C[C@H]1N[C@H](CO)[C@@H]1c1ccc(-c2ccc(F)cc2)cc1)C(C)=O	DENV2 CPE rescue 35 (no result: dFosB activator)
O=C1C[C@@](C(=O)NCCN2CCOCC2)(c2ccc([N+](=O)[O-])cc2)[C@@H](c2ccc(CO)cc2I)N1CC12CC3CC(CC(C3)C1)C2	MLL AF4-AF9 inh 26.7, RAD52 anneal inh 57.8 (no result: GSIS activator, dFosB activator)
COc1ccccc1N(Cc1ccccc1)S(=O)(=O)c1cccc(C(=O)O)c1	none (no result: GSIS activator, RAD54 branch)
CCCCNc1cc(Cl)nc(N)n1	GSIS activator 58.1
CCCCn1c(O)c(N=NC(=O)c2ccccc2NS(=O)(=O)c2cccs2)c2ccccc21	none (no result: DENV2 CPE rescue, RAD54 branch, MLL AF4-AF9 inh, RAD52 anneal inh)
CC(C)NC(=O)N(C)C[C@H]1Oc2cc(Br)ccc2S(=O)(=O)N([C@@H](C)CO)C[C@@H]1C	none (no result: dFosB activator)
C[C@@H]1CCCCO[C@@H](CN(C)C(=O)CCCN(C)C)[C@@H](C)CN([C@H](C)CO)C(=O)c2cc(NC(=O)Cc3ccccc3)ccc2O1	DENV2 CPE rescue 142 (no result: dFosB activator)
COc1ccc(-n2nc(C(=O)NCC(=O)NC(C)C)c3ccccc3c2=O)cc1Cl	none (no result: GSIS activator)
Cc1ccc(OCCNC(=O)c2cccc(S(=O)(=O)NCc3ccccc3)c2)cc1	none
CC1(C(=O)NS(=O)(=O)c2ccccc2C(F)(F)F)CCN1C(=O)CCc1ccccc1 (stereo not drawn)	DENV2 CPE rescue 49 (no result: dFosB activator)
CS(=O)(=O)Nc1ccc2c(c1)[C@H]1C[C@H](CC(=O)NCc3ccc(-c4ccccc4)cc3)O[C@@H](CO)[C@H]1O2	none (no result: MLL AF4-AF9 inh, RAD52 anneal inh, dFosB activator)
Cc1ccc(S(=O)(=O)Nc2ccc3c(c2)CC(=O)N([C@@H](C)CO)C[C@H](C)[C@@H](CN(C)Cc2ccc(Cl)c(Cl)c2)O3)cc1	none (no result: dFosB activator)
Nc1ccc2c(O)cc(S(=O)(=O)O)cc2c1	RAD54 branch 73 (no result: GSIS activator)
CN1CCN(c2cc(N3CCN(C(=O)c4ccco4)CC3)c3c4c(onc24)-c2ccccc2C3=O)CC1	RAD54 branch 54 (no result: DENV2 CPE rescue, GSIS activator, MLL AF4-AF9 inh, RAD52 anneal inh)
CSc1nsc(SCC(=O)Nc2ccc(O)c(C(=O)O)c2)n1	GSIS activator 40.4
CCS(=O)(=O)Nc1ccc2c(c1)C(=O)N(C)C[C@H](OC)[C@H](C)CN[C@H](C)CO2	DENV2 CPE rescue 21 (no result: dFosB activator)
CC(=O)Nc1ccc2c(c1)CCc1ccccc1-2	none
O=C(CN1CCOCC1)N1CCCCN2[C@H](CO)[C@H](c3ccc(C#Cc4ccccc4)cc3)[C@@H]2C1	DENV2 CPE rescue 31 (no result: dFosB activator)
C[C@@H]1CCCCO[C@@H](CN(C)C(=O)Nc2ccc3c(c2)OCO3)[C@H](C)CN([C@@H](C)CO)C(=O)c2cc(NC(=O)Nc3ccccc3)ccc2O1	none (no result: dFosB activator)
CC(C)(C)c1cc(NCCCn2ccnc2)n2ncc(-c3ccc(Cl)cc3)c2n1	GSIS activator 817.1 (no result: DENV2 CPE rescue, RAD54 branch, MLL AF4-AF9 inh, RAD52 anneal inh)
CC(=O)N[C@@H]1CC[C@H](CCNC(=O)C2CCCC2)O[C@H]1CO	DENV2 CPE rescue 89.7 (no result: dFosB activator)
O=C1NC[C@@H](CCCCN2C[C@H](Cc3ccc(O)cc3)N(CC3CCCCC3)C(=O)C2=O)N(CCC2CCCCC2)C1=O	DENV2 CPE rescue 58.8 (no result: RAD54 branch, dFosB activator)
CC(C)C[C@@H]1NC(=O)[C@H]2C[C@@H](C(=O)NCCCCCNC(=O)CS)[C@@H](c3cccc(OCCO)c3)N2C1=O	DENV2 CPE rescue 21 (no result: GSIS activator, dFosB activator)
C[C@H](CO)N1C[C@H](C)[C@@H](CN(C)C(=O)C2CCCCC2)Oc2ncc(C#CC(C)(C)O)cc2C1=O	none (no result: DENV2 CPE rescue, RAD54 branch, MLL AF4-AF9 inh, RAD52 anneal inh, dFosB activator)
COc1ccc(C(=O)/C=C2/c3ccccc3CC(C)(C)N2C)cc1OC	GSIS activator 41.0
CCCN(C)C[C@@H]1Oc2ncc(C#Cc3cccc(OC)c3)cc2C(=O)N([C@H](C)CO)C[C@@H]1C	RAD52 anneal inh 52.7 (no result: RAD54 branch, dFosB activator)
CC(C)CC#Cc1cnc2c(c1)C(=O)N([C@@H](C)CO)C[C@@H](C)[C@@H](CN(C)C(=O)Cc1cccnc1)O2	none (no result: dFosB activator)
C=CCNc1nc(Cl)nc(Nc2ccc(OC)cc2)n1	GSIS activator 65 (no result: DENV2 CPE rescue, MLL AF4-AF9 inh, RAD52 anneal inh)
C[C@H](NC(=O)[C@H]1N[C@H]2c3ccc(-c4cncnc4)c(=O)n3C[C@H]2[C@@H]1CO)c1ccccc1	none (no result: dFosB activator)
CCCN(C)C[C@@H]1OCCCC[C@@H](C)Oc2ccc(NS(=O)(=O)c3ccc(Cl)cc3)cc2C(=O)N([C@@H](C)CO)C[C@@H]1C	none (no result: dFosB activator)
COc1ccc(C2C(C(=O)Nc3ccc(F)cc3)=C(C)Nc3nc(CCCO)nn32)cc1 (stereo not drawn)	DENV2 CPE rescue 28.5
CC(C)Cn1c(N)c(C(=O)COC(=O)c2cc(-c3ccccc3)nc3ccccc23)c(=O)n(C)c1=O	DENV2 CPE rescue 29.9
O=[N+]([O-])c1ccccc1NCCNc1ncc(C(F)(F)F)cc1Cl	none (no result: DENV2 CPE rescue, RAD54 branch, MLL AF4-AF9 inh, RAD52 anneal inh)
